The text below walks through data of PubChem BioAssay AID2551 (National Center for Advancing Translational Sciences (NCATS), 2010).

About 17,000 (5.5%) of roughly 310,000 compounds were called active. Not shown: some 11% with an inconclusive outcome. The entries come from a sample that favours actives as a whole. A number with no mark means an inactive call. The call rests on the fitted dose curve; in most records, active means well fitted inhibition curve with a large enough effect; inconclusive means small, poorly fitted or top-dose-only effect, or effect the other way; inactive means no such curve, though single readings can be large or run the other way.
On the % scale 0 is the no-effect control and ±100 the full control effect; potency means the concentration at half of the fitted maximal effect.

Sequence of Nuclear receptor ROR-gamma (Mus musculus) (P51450 whole entry, looked up, the tested form may be a part): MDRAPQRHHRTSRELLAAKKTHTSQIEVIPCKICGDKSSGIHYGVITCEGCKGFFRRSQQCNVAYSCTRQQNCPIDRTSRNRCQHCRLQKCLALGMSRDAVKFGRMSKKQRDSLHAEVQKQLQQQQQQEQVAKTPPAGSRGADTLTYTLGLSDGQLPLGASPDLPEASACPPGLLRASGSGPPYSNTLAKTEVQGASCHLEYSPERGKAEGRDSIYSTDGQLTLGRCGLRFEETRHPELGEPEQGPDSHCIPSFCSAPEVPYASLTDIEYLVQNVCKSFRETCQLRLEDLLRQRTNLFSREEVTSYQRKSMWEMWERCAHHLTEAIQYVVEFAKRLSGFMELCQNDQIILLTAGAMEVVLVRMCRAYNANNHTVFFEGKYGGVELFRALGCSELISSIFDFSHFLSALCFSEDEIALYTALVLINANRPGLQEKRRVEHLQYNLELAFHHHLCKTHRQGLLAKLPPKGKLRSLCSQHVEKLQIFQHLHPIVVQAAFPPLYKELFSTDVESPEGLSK

This test addresses Nuclear receptor ROR-gamma (Mus musculus) (UniProt P51450). Nature of the test: qHTS for inhibitors of ROR gamma transcriptional activity. Further: nearly all actives have a fitted effect of over 60% in size. The conditions noted are these: Drosophila S2 Gal4-RORgamma UAS-luciferase reporter, 20 h; series mostly up to 53.6 µM; activity change, negative = inhibition: at the top concentration. The essentials:
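In this cell-based reporter format, copper sulfate (700 uM final) drives Gal4–ROR gamma fusion expression from a metallothionein promoter in Drosophila Schneider cells; compounds preincubated 1 hr, reporter read after 20 hr at ambient temperature.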
On to `N#CC1=C(N)C(C#N)(C#N)[C@H](c2ccsc2)[C@H]2COCC=C12`, for which the Potency was 17.8 µM (active).
As for `Cc1ccc(CSCC(N)C(=O)O)cc1` (stereo not drawn), the “activity change, negative = inhibition” value was 4.89%.
On to `NS(=O)(=O)c1ccc(NC(=S)NC(=O)c2cccc(Br)c2)cc1`, for which the Potency was 11.2 µM (active).
With `O=S(=O)(c1ccc(Cl)cc1)c1nc(-c2ccccc2F)oc1NCCN1CCOCC1`, the “activity change, negative = inhibition” value was 38.8%.
Still for that read-out and setting: next, `Cc1cc(C(C)(C)C)n2nc(C)c(-c3ccccc3)c2n1`: -8.83%; `Cc1ccc(NC(=O)c2cc(-c3ccc(C)o3)nc3ccccc23)nc1`: -10.5% [at 0.365 µM].
Consider `CN(C)c1nc(=Nc2cccc(Cl)c2)ss1`, for which the Potency is 0.398 µM (active).
For the compound `COc1ccc(CC(=O)Nc2nc3n(n2)C(c2ccccc2)CC(=O)N3)cc1OC` (stereo not drawn), the “activity change, negative = inhibition” value is -4.03%.
For the compound `C=CCOc1cccc(CNn2cn[nH]c2=S)c1`, the Potency was 10 µM (active).
As to `COc1ccccc1/C=C/C=N/NC(=O)CN1CCN(Cc2ccccc2)CC1`, the “activity change, negative = inhibition” value was -39.6%.
On to `CCOc1ccc(OCC(=O)Nc2c3c(nn2C(C)(C)C)CS(=O)(=O)C3)cc1`, for which the “activity change, negative = inhibition” value is -13.8%.
Same read-out and setting: next, `COc1cc2ccccc2cc1C(=O)Nc1nc(C)c(C(C)=O)s1`: -12.5%.
On the same count and under the same terms, next, `COc1ccc(C2=NN(C(C)=O)C(c3ccccc3)C2)cc1` (stereo not drawn): 7.98%.
Same read-out and setting: in the case of `Cc1cc(=O)[nH]c(N/N=C/c2ccc3c(c2)OCCO3)n1` it was -29.2%; in that of `COc1ccc(C(=O)Nc2nncs2)c(OC)c1`, -24.7%; in that of `Clc1ccc(CSc2nnc(/C=C/c3ccccc3)o2)c(Cl)c1`, 15.2%.
Consider `CCOC(=O)c1c(C)[nH]c2c1-c1ccccc1C(=O)C2=O`, for which the Potency is 3.55 µM (active).
Turning to `Cc1cc(C)n(CCNS(=O)(=O)c2ccc(Cl)cc2)n1`, the “activity change, negative = inhibition” value is 12.2%.
On to `COc1ccc(NC(=O)CCCN2C(=O)C(c3ccccc3)Oc3cccnc32)cc1` (stereo not drawn), for which the “activity change, negative = inhibition” value was 25.9%.
Still for that read-out and setting: in the case of `Cc1ccc(Cl)c(OCC(=O)N2CCc3ccccc3C2)c1` it was 3.92% [at 1.91 µM].
Still for that read-out and setting: next, `COc1ccc(CN(C)C(=O)c2cc(-c3ccc(C)cc3C)nc3ccccc23)c(OC)c1OC`: -10.5%; `Cc1cc(=O)oc2c3c(cc(OCC(=O)NCCC(=O)N[C@@H](C)C(=O)O)c12)OC(C)(C)CC3`: 1.96%; `COC(=O)c1ccc(/C=N/NC(=O)C(=O)N2CCCCCC2)cc1`: -15.5%.
For `Cn1c(-c2sc3cc(C(F)(F)F)cnc3c2-c2ccccc2)n[nH]c1=S`, the Potency was 2.82 µM (active).
`Cc1ccc2c(c1)c1ncnc(N3CCc4ccccc4C3)c1n2C`: the Potency is 15.8 µM (active).
On to `CC(NC(=O)c1ccco1)C(=O)Nc1nc(-c2ccccn2)cs1` (stereo not drawn), for which the Potency is 11.2 µM (active).
In the case of `CCOc1cc(NC(=O)c2ccccn2)c(OCC)cc1NC(=O)c1ccc(OC)cc1`, the “activity change, negative = inhibition” value was -19.2%.
As to `O=C(O)c1ccc(OCC2CCCO2)cc1` (stereo not drawn), the “activity change, negative = inhibition” value is -11.8%.
Still for that read-out and setting: next, `Cc1cccc(NC(=O)CSCC(=O)Nc2nnc(C3CC3)s2)c1`: -38.7%; `COCCOC(=O)C1=C(C)NC(=O)NC1c1cc2c(cc1Br)OCO2` (stereo not drawn): -4.24%.
As for `CN(C(=O)CCNC(=O)Cn1ccc2ccccc2c1=O)c1ccc(Br)cc1`, the “activity change, negative = inhibition” value was 16.9%.
Same read-out and setting: in the case of `Cc1cc(SCc2c(F)cccc2Cl)nc(=O)[nH]1` it was 2.04%; in that of `Cc1ccccc1N1CCN(S(=O)(=O)c2ccc3ccccc3c2)CC1`, -16.6%; in that of `Cn1nnc(NC(=O)CSc2ncn[nH]2)n1`, 24.3%.
Regarding `C=CCOc1c(CNn2cn[nH]c2=S)cccc1OC`, the Potency was 11.2 µM (active).
Take `CCOc1cccc(-c2nnc(SCC(=O)NC3CC3)n2C)c1`: the “activity change, negative = inhibition” value was -31.3%.
As for `CCn1c(SCc2cccc(C(=O)O)c2)nnc1-c1ccc(Cl)cc1`, the “activity change, negative = inhibition” value was -0.312%.
On the same count and under the same terms, in the case of `CC1COc2ccccc2N1C(=O)c1ccc(F)cc1` (stereo not drawn) it was 24%.
Regarding `CC(/C=C/c1ccccc1)=N\NC(=O)C1CC1(C)c1ccccc1` (stereo not drawn), the “activity change, negative = inhibition” value is -90.5%.
On to `O=C(Nc1cc(-c2nc3ncccc3o2)ccc1Cl)c1ccco1`, for which the “activity change, negative = inhibition” value was -6.29%.
Still for that read-out and setting: in the case of `COc1ccc(C(=O)NC2CC(C)(C)Cc3c2cnn3-c2ccccc2C)o1` (stereo not drawn) it was 0.707%; in that of `CC(c1ccco1)N(C(=O)Nc1ccccc1)C1CCCCC1` (stereo not drawn), 1.37%.
Regarding `COc1cccc(NC(=O)c2ccccc2N(Cc2ccccc2)S(C)(=O)=O)c1`, the “activity change, negative = inhibition” value was 1.83%.
On the same count and under the same terms, in the case of `COc1ccc(CCNC(=O)c2nnc(CS(=O)(=O)c3ccccc3)o2)cc1OC` it was -8.42%.
For the compound `S=c1[nH]nc(-c2cccs2)n1/N=C/c1cn(-c2ccccc2)nc1-c1ccc(Cl)cc1`, the Potency result is “inactive”.
The same measure, in the same setting: in the case of `C=C(C)CNC(=S)/N=c1\scc(C)n1CC` it was 7.94 µM (active).
With `CC1(C)c2[nH]c3ccccc3c2C[C@H]2C(=O)N(N)CC(=O)N21`, the “activity change, negative = inhibition” value was 6.7%.
As for `COc1cccc(CNC(=O)CCC2CCCN(C(=O)c3ccc(F)c(Cl)c3)C2)c1` (stereo not drawn), the “activity change, negative = inhibition” value is 18.5%.
On to `CCOc1ccc(CNC(=O)C2CCCN(c3nnc(C)c4c(C)n(-c5ccccc5)nc34)C2)cc1` (stereo not drawn), for which the “activity change, negative = inhibition” value is -25.4%.
Still for that read-out and setting: next, `CCCOc1ccc(Cc2c(O)nc(SC)[nH]c2=O)cc1C`: 30.8%; `Cc1cccc(NC(=O)c2cccc(C(=O)Nc3cccc(C)c3C)n2)c1C`: -10.9% [at 1.91 µM]; `CCOC(=O)c1cccc(NC(=O)CCc2nnc3ccc(N4CCOCC4)nn23)c1`: -7.72%.
As to `CCOc1ccc(OCc2ccc(C(=O)N(C)c3ccccc3)o2)cc1`, the “activity change, negative = inhibition” value is 41.7%.
